Screens deposited in PubChem by National Center for Advancing Translational Sciences (NCATS).
MCF10A rereplic: A quantitative high throughput screen for small molecules that induce DNA re-replication in MCF 10a normal breast cells. MCF 10A DNA re-replication, Hoechst nuclear intensity, 48 h. Potency, µM (top dose mostly 46.1 µM), most hits filed as activators. actives 2.9% (n = 350,000); also: nearly all actives have a fitted effect of over 50% in size
HT1080-NT tox: qHTS for induction of synthetic lethality in tumor cells producing 2HG: qHTS for the HT-1080-NT fibrosarcoma cell line | Potency, µM (top dose mostly 46.1 µM), usual class: cytotoxic | actives 1.6% (n = 360,000) | HT-1080-NT fibrosarcoma viability, CellTiter-Glo ATP luminescence, 48 h;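 also: NT is the 2HG producing partner of a matched IDH1 knockdown line; nearly all actives have a fitted effect of over 55% in size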
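Fibrosarcoma NT cells, 750 per well in 5% FBS RPMI, were exposed to compound for 48 hours. Viability: CellTiter-Glo luminescence.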
KB-V1 cytotox: qHTS assay for MDR1-selective chemotherapeutics: Primary screen using the drug-selected MDR subline cells KB-V1; KB-V1 MDR cells viability, CellTiter-Glo, 72 h; Potency, µM (top dose mostly 46.1 µM), most hits filed as cytotoxic; actives 3.4% (n = 400,000); also: nearly all actives have a fitted effect of over 60% in size
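Drug-selected KB-V1 cells, grown in DMEM lacking phenol red with 10% FBS, receive compound titrations; after three days at 37 degrees C, surviving cell ATP is quantified by CellTiter-Glo luminescence and responses normalized and curve-fitted.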
HT1080 IDH1KD tx: qHTS for induction of synthetic lethality in tumor cells producing 2HG: qHTS for the HT-1080-IDH1KD cell line; HT-1080 IDH1 knockdown viability, ATP luminescence, 48 h; Potency, µM (series often up to 46.1 µM), most hits filed as cytotoxic; actives 2% (n = 360,000); AID 686971, 2013
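After a 2 h attachment period, IDH1KD HT-1080 cells took pin-transferred compound for 48 h at 37 °C; ATP-based luminescence after 10 min room-temperature reagent incubation reported viability.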
KB-3-1 cytotox: qHTS assay for MDR1-selective chemotherapeutics: Primary screen using the parental adenocarcinoma cell KB-3-1 | Potency, µM (highest dose often 46.1 µM), usual class: cytotoxic | AID 1347075, 2019 | actives 1.4% (n = 400,000) | KB-3-1 viability, CellTiter-Glo ATP luminescence, 72 h; also: nearly all actives have a fitted effect of over 60% in size
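Parental KB-3-1 viability, qHTS format: 72 h compound exposure, 37 °C; CellTiter-Glo; media-only wells and DMSO plates as controls; concentration-effect fits on corrected data.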
SW480 rereplic: A quantitative high throughput screen for small molecules that induce DNA re-replication in SW480 colon adenocarcinoma cells. actives 1.8% (n = 340,000). AID 624297, 2012. SW480 DNA re-replication, Hoechst DNA content imaging, 48 h. Potency, µM (doses to about 46.1 µM), actives largely listed as activators; also: nearly all actives have a fitted effect of over 55% in size
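Readout is total intensity of Hoechst-stained nuclei, excited at 405 nm and collected at 500-530 nm. Compound treatment lasted 48 hr at 37 C in 5% CO2 before staining.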
Each line names hits and unclear results; the compound was inactive in the other large screens. Rows were chosen to be rich in hits. Some 7.9% of all compounds tested hit in one or more screens of this group. Calls follow the shape of the dose curve; as a rule, active = well fitted curve in the direction sought with a large enough effect; inconclusive = small, poorly fitted or top-dose-only effect, or another doubt; inactive = no such curve, though single readings can be large; an effect the other way counts as inactive or inconclusive.

Nc1cc2c(cc1C(=O)c1ccccc1F)OCCO2	none
Cc1nn(-c2nc3ccccc3[nH]2)c(=O)c2ccccc12	HT1080-NT tox 1.5µM, KB-V1 cytotox 5.8µM, HT1080 IDH1KD tx 1.5µM, KB-3-1 cytotox 1.3µM
CCCCN(CC)Cc1ccc(CNC(=O)Nc2ccccc2)o1	HT1080 IDH1KD tx 14µM
O=C(Nc1ccncc1)C1CCCN(S(=O)(=O)c2cccc3cccnc23)C1 (stereo not given)	MCF10A rereplic 9.2µM, HT1080-NT tox 3.3µM, HT1080 IDH1KD tx inconclusive, KB-3-1 cytotox inconclusive, SW480 rereplic 2.1µM
O=C(Nc1nc2ccccc2s1)c1cc(-c2ccccc2)nn1-c1ccccc1	MCF10A rereplic inconclusive, KB-V1 cytotox 21µM, HT1080 IDH1KD tx inconclusive, KB-3-1 cytotox inconclusive
NC(=O)c1nsc(C(=O)N(c2ccccc2)C(C(=O)NCc2ccc(F)cc2)c2ccc(O)cc2)c1N (stereo not given)	MCF10A rereplic 13µM, SW480 rereplic inconclusive
Cc1ccc(N(C(=O)c2csnn2)C(C(=O)NC(C)(C)C)c2ccncc2)cc1 (stereo not given)	MCF10A rereplic 9.2µM, SW480 rereplic 18.4µM
COc1ccc(C(=O)/C=C2/C(=O)Nc3ccccc32)cc1	MCF10A rereplic 9.2µM, HT1080-NT tox inconclusive, HT1080 IDH1KD tx inconclusive, KB-3-1 cytotox inconclusive, SW480 rereplic inconclusive
COc1ccccc1-c1nc2cc3ccccc3cc2nc1-c1ccccc1OC	MCF10A rereplic inconclusive, SW480 rereplic 9.2µM
COc1ccccc1-c1ccc(/C=C2\C=CC(=O)O2)o1	MCF10A rereplic 21µM, HT1080 IDH1KD tx inconclusive, SW480 rereplic inconclusive
CCOC(=O)/C=c1\s/c(=C\c2ccc(C(=O)OC)cc2)c(=O)n1CC(=O)Nc1ccccc1	MCF10A rereplic inconclusive
Cc1nn2cc(-c3ccc(-c4ccccc4)cc3)nc2s1	KB-V1 cytotox inconclusive
COC(=O)c1sc(NC(=O)c2cc(-c3ccccc3)nc3ccccc23)c(C#N)c1C	MCF10A rereplic inconclusive, HT1080-NT tox inconclusive, KB-V1 cytotox 1.6µM, HT1080 IDH1KD tx inconclusive, KB-3-1 cytotox 1.5µM
CC(C)C(C(=O)NCC1CCCO1)N(Cc1ccccc1)C(=O)CNS(=O)(=O)c1ccccc1 (stereo not given)	MCF10A rereplic inconclusive
COc1ccccc1NS(=O)(=O)c1ccc(NC(=O)Cc2cccs2)cc1	KB-V1 cytotox 21µM
CCOc1ccc(OCCNC(=O)c2ccc3c(c2)nnn3CC)cc1	KB-V1 cytotox 23.1µM
COc1cccc(-c2nc(-c3ccccn3)no2)c1	HT1080-NT tox inconclusive, KB-V1 cytotox inconclusive, HT1080 IDH1KD tx inconclusive, KB-3-1 cytotox inconclusive
CC(C)(C)NNC(=S)Nc1cccc(C(F)(F)F)c1	HT1080 IDH1KD tx 10.3µM
CCNC(=O)/C(C#N)=C/c1c(N(Cc2ccccc2)Cc2ccccc2)nc2ccccn2c1=O	HT1080-NT tox 23µM, KB-V1 cytotox 2.9µM, HT1080 IDH1KD tx inconclusive, KB-3-1 cytotox inconclusive
CC(C)c1ccc(Nc2nc3ccc(C(=O)c4ccccc4)cc3n3cnnc23)cc1	KB-V1 cytotox inconclusive (no result: MCF10A rereplic, HT1080-NT tox, HT1080 IDH1KD tx, SW480 rereplic)
Cc1ccc(Cl)cc1OCC(=O)NCCOC(=O)Nc1sc(=S)n(C)c1C	KB-V1 cytotox 13µM, KB-3-1 cytotox inconclusive
COc1cccc2[nH]c3c(N4CCCCC4)ncnc3c12	none
Cc1nn(C(C)(C)C)c(OC(=O)C2CCCC2)c1S(=O)(=O)c1ccccc1	MCF10A rereplic inconclusive, HT1080-NT tox inconclusive, KB-V1 cytotox inconclusive, HT1080 IDH1KD tx inconclusive, KB-3-1 cytotox 21µM
CCCCN(CCCC)c1cn[nH]c(=O)c1Cl	none
c1ccc(-c2noc(-c3ccncc3)n2)nc1	HT1080-NT tox 11µM, HT1080 IDH1KD tx inconclusive, KB-3-1 cytotox inconclusive
COc1cccc(Nc2nc(N)nc(C(F)(F)F)n2)c1	MCF10A rereplic inconclusive, KB-V1 cytotox inconclusive, HT1080 IDH1KD tx inconclusive
c1ccc(Nc2cc(-c3ccccc3)nc3ncnn23)cc1	MCF10A rereplic inconclusive, KB-V1 cytotox 15µM, HT1080 IDH1KD tx inconclusive, SW480 rereplic inconclusive
Cc1ccc(N(CCC(=O)NC(C)(C)C)S(=O)(=O)c2ccc(C)cc2)cc1	none
Cc1ccc(C(C)C)c(OCc2nn(CC(=O)c3ccc(Cl)cc3)c3[n+]2CCCCC3)c1	MCF10A rereplic inconclusive, HT1080-NT tox inconclusive, HT1080 IDH1KD tx 18.4µM, KB-3-1 cytotox inconclusive, SW480 rereplic inconclusive
CNC(=O)/C(C#N)=C/c1c(N(Cc2ccccc2)Cc2ccccc2)nc2c(C)cccn2c1=O	MCF10A rereplic inconclusive, HT1080-NT tox 18µM, KB-V1 cytotox 23µM, HT1080 IDH1KD tx inconclusive, KB-3-1 cytotox 16µM
O=C(O)c1cccc(NC(=S)NC(=O)c2cncc(Br)c2)c1	none
Cc1ccccc1S(=O)(=O)N1C[C@H]2[C@H]3C(=O)N(C4CCCCC4)C(=O)[C@H]3CC(=O)[C@H]2[C@@H]1c1ccc(Cl)cc1	none (no result: MCF10A rereplic, SW480 rereplic)
COc1ccccc1Nc1nc(N)nc(CCl)n1	MCF10A rereplic inconclusive, HT1080-NT tox 23.1µM, KB-V1 cytotox inconclusive, HT1080 IDH1KD tx 11.6µM, SW480 rereplic 11.6µM
COc1ccc(S(=O)(=O)N2CCCc3ccccc32)cc1OC	HT1080 IDH1KD tx inconclusive, KB-3-1 cytotox inconclusive, SW480 rereplic inconclusive
COc1ccc(-n2c(=O)c(CCC(=O)NCCc3ccccc3F)nc3ccccc32)cc1	none
COCc1cc(=O)n2[nH]c(-c3ccc(C)cc3)cc2n1	none
O=S(=O)(Nc1ccccc1)c1ccc(-c2cnc(C3CC3)o2)cc1	MCF10A rereplic inconclusive, HT1080-NT tox inconclusive, KB-V1 cytotox inconclusive, HT1080 IDH1KD tx inconclusive, KB-3-1 cytotox inconclusive
CCOC(=O)C1=C(C)NC(C)=C(C(=O)OCC)C1c1cc2ccc(C)cc2[nH]c1=O	MCF10A rereplic inconclusive, HT1080-NT tox 18µM, HT1080 IDH1KD tx 8.2µM, KB-3-1 cytotox 6.5µM, SW480 rereplic inconclusive
Nc1nc(Nc2ccccc2)nc(NCc2ccco2)c1[N+](=O)[O-]	MCF10A rereplic inconclusive, KB-V1 cytotox 16µM
CCOC(=O)CNC(=S)N(Cc1ccccc1)Cc1cccs1	KB-V1 cytotox inconclusive
Cc1cc(NC(=O)CSCC(=O)Nc2ccccc2N2CCCCC2)no1	SW480 rereplic inconclusive
CC1=C(C(=O)N2CCOCC2)CC(CC(=O)NCCCCc2ccccc2)C(=O)N1CCCN1CCCC1=O (stereo not given)	KB-V1 cytotox inconclusive (no result: MCF10A rereplic, SW480 rereplic)
O=C(Nc1nccs1)c1nc(-c2ccccc2)n(-c2ccccc2)n1	none
CN1C(=O)/C(=C/c2ccc(O)c([N+](=O)[O-])c2)NC1=S	MCF10A rereplic inconclusive
CCc1ccc(Nc2n[n+](-c3ccccc3)c(-c3ccc(OC)c(Br)c3)s2)cc1	KB-3-1 cytotox inconclusive
Cc1ccc(NCCCn2cnc(C(=O)Nc3ccc(C)c(C)c3)n2)cc1C	KB-V1 cytotox inconclusive
